HT1080 IDH1KD tx: kills HT-1080 cells with IDH1 knockdown; 360,000 tested, 2% active; HT-1080 IDH1 knockdown viability, ATP luminescence, 48 h; Potency, µM (series often up to 46.1 µM), without a hit: at the top dose activity, negative = toxicity, usual class: cytotoxic;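 note: potency is the fitted concentration of half-maximal effect; 0% = DMSO wells and -100% = cell-free medium wells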
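Knockdown cells (IDH1KD HT-1080) received compounds 2 h after plating at 750 cells/well and were kept 48 h at 37 °C in 5% FBS RPMI. A CellTiter-Glo luminescence read gave % activity for curve fitting.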
IL1B secr inh: blocks inflammasome-driven IL-1 beta release | activity change, % at 57.5 µM | 360,000 tested, 4.7% active | AID 743279 | THP-1 LPS/ATP IL-1B secretion, AlphaLISA, 16 h; stronger effect = lower value; in the data active = activity change below about -50%; inconclusive = mostly about -30% to -49%
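THP-1 cells pretreated 1 hr with compounds (up to 57.5 uM final), then stimulated with LPS (250 ng/mL final) plus ATP (1.25 mM final); secreted IL-1B measured by AlphaLISA after 16 hr, decreased signal indicating inhibition.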
TDP1 cell noCPT: qHTS for Inhibitors of human tyrosyl-DNA phosphodiesterase 1 (TDP1): qHTS in cells in absence of CPT; DT40 Tdp1-/- hTDP1 cells, no CPT, ATP luminescence, 48 h; 420,000 tested, 15% active; AID 686978, 2013; Potency, µM (doses to about 46.2 µM), for inactives: at the highest dose activity change, negative = growth inhibition, usual class: inhibitors; note: potency is the fitted concentration of half-maximal effect; nearly all actives have a fitted effect of over 55% in size
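Camptothecin absent (DMSO only). Human TDP1-complemented DT40 knockout cells, 400 cells/well, 37 °C for minimum 48 hr; ATP measured via CellTiter-Glo, 30 min dark incubation, luminescence.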
ALOX12 inh: inhibitors of human 12S-lipoxygenase ALOX12; P18054; purified 12hLO, xylenol orange hydroperoxide absorbance; Potency, µM (highest dose often 108 µM), without a hit: top-dose activity change, negative = inhibition, most hits filed as inhibitors; 580,000 tested, 1.1% active; note: potency is the fitted concentration of half-maximal effect
Target sequence (P18054 whole entry, looked up): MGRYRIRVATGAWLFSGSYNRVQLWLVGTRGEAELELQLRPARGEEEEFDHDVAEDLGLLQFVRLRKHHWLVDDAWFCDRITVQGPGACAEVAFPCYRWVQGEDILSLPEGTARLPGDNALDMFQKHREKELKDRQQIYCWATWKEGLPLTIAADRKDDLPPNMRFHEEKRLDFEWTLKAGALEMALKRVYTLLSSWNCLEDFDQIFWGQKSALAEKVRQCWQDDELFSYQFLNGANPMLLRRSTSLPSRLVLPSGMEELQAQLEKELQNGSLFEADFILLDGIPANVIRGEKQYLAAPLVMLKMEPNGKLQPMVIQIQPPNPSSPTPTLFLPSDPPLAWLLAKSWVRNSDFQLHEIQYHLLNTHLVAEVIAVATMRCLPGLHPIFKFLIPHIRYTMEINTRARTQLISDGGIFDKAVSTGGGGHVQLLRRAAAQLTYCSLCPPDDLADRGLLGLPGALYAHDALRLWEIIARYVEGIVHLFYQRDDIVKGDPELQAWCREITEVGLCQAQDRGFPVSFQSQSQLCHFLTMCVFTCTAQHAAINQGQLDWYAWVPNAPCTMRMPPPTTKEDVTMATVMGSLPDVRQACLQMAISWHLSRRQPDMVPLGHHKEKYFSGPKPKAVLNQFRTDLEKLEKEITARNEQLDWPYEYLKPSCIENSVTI
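Hydroperoxide product was detected by ferrous iron/xylenol orange as the 573 to 405 nm absorbance ratio. Arachidonic acid at 40 uM (final) was turned over for 30 min at room temperature by 150 nM human 12hLO, pH 7.0 Hepes buffer, after 15 min compound preincubation.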
DT40 TDP1 CPT: growth inhibition of DT40 Tdp1-/-;hTDP1 cells with camptothecin (screen for TDP1 inhibitors) | chicken DT40 Tdp1-/-;hTDP1 cells + 20 nM CPT, ATP luminescence, 48 h | Potency, µM (titrated, usually from 46.2 µM), for inactives: top-dose activity change, negative = growth inhibition, usual class: inhibitors | 420,000 tested, 12% active; note: potency is the fitted concentration of half-maximal effect; nearly all actives have a fitted effect of over 55% in size
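Chicken DT40 Tdp1-/- cells stably complemented with human TDP1 were seeded at 400 cells/well in medium containing 20 nM camptothecin, exposed to pin-transferred compounds, and grown at 37 °C for at least 48 hr. Viability was read as ATP luminescence.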
HT1080NT lethal: kills 2HG-producing HT-1080-NT fibrosarcoma cells. HT-1080-NT fibrosarcoma viability, CellTiter-Glo ATP luminescence, 48 h. Potency, µM (series often up to 46.1 µM), for inactives: at the highest dose activity, negative = less viability, usual class: cytotoxic. 360,000 tested, 1.6% active. AID 686970;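 note: NT is the 2HG producing partner of a matched IDH1 knockdown line; potency is the fitted concentration of half-maximal effect; 0% = DMSO-treated cells and -100% = media-only wells without cells; nearly all actives have a fitted effect of over 55% in size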
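Fibrosarcoma NT cells, 750 per well in 5% FBS RPMI, were exposed to compound for 48 hours. Viability: CellTiter-Glo luminescence.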
An asterisk follows results filed as active; i = inactive; ? = inconclusive; nt = no result given; [ ] = remark or other dose. Shown is part of a subset that was picked to be rich in hits. Unless noted, calls come from the whole dose curve; as a rule, active = well fitted curve in the direction sought with a large enough effect; inconclusive = small, poorly fitted or top-dose-only effect, or another doubt; inactive = no such curve, though single readings can be large; an effect the other way counts as inactive or inconclusive. Unless noted, % is set by controls: 0 for no effect and ±100 for the full control effect.

SMILES	HT1080 IDH1KD tx	IL1B secr inh	TDP1 cell noCPT	ALOX12 inh	DT40 TDP1 CPT	HT1080NT lethal
COc1cc2c(cc1OC)CN(Cc1cc(=O)oc3c(C)c(C)ccc13)CC2	11%	-11	21µM*	?	?	21%
CN1CCN(C(=O)C2(N(C)CCc3ccccc3)Cc3ccccc3C2)CC1	nt	nt	nt	23%	nt	nt
Cc1cccc(NC(=O)c2ccc3c(c2)CCC3)c1	nt	nt	nt	3%	nt	nt
O=C(NCc1ccccn1)C1CCN(C(=O)c2cc3sccc3n2Cc2ccc(F)cc2)CC1	-20%	24	23µM*	-2%	?	1%
CCn1ccc(C(=O)N2CCC3(CCC3NC(=O)COC)CC2)n1 (stereo not drawn)	nt	nt	nt	48%	nt	nt
C[C@@H]1CN([C@@H](C)CO)C(=O)CCCn2nncc2CO[C@H]1CN(C)Cc1ccc(-c2ccccc2)cc1	8%	27	16µM*	-26%	0%	12%
CCOC(=O)C1CCC(CNC(=O)N2CCCC2c2ccc(C)cc2)CC1 (stereo not drawn)	nt	nt	nt	0%	nt	nt
CN(C)/C=C/C(=O)c1ccn(S(=O)(=O)c2ccccc2)c1	0%	0	17%	50µM*	-27%	4%
O=C(O)c1ccc(/C=N/NC(=S)NC2CCCCC2)cc1	-12%	73	3%	?	4%	-15%
CC(=O)Nc1ccccc1-c1c(C)nn2c1N(C(=O)Cc1cccc(Cl)c1)CCC2	nt	nt	nt	2%[176 µM]	nt	nt
CCN(CC)c1ccc(NC(=O)Nc2ccccc2)cc1	-8%	?	?	-1%	-8%	-7%
NC(CO)c1cccc2ccccc12 (stereo not drawn)	nt	nt	nt	-6%	nt	nt
CCOC(=O)c1oc2ccc(S(=O)(=O)NCC3Cn4cccc4C(=O)N3C)cc2c1C (stereo not drawn)	nt	nt	nt	35µM*	nt	nt
CCOC(=O)c1c(-c2ccc(OC)cc2)csc1/N=C/N(C)C	-1%	i	26µM*	16%	-18%	-1%
COc1ccc(NC(=O)c2cc3c(N(C)Cc4ccccc4)nc(C)cn3n2)cc1	nt	nt	nt	67%	nt	nt
CCOC(=O)CN(C)Cc1cn(C)nc1-c1ccc(Oc2ccccc2)cc1	8%	25	13µM*	8%	?	0%
COCCc1noc(-c2ccccc2OC2CN(C(=O)c3ccc(C)nc3)C2)n1	nt	nt	nt	31%	nt	nt
O=C(C=Cc1cccc(O)c1)c1ccccc1O	?	-93*	15µM*	?	?	?
O=Nc1c(-c2c(O)[nH]c3cc(Br)ccc23)[nH]c2ccccc12	8.2µM*	-106*	15µM*	2%	?	5.2µM*
O=C(Cc1ccccc1)N1CC2CC(C1)[C@H]1CCCC(=O)N1C2 (stereo partly drawn)	nt	nt	nt	6%	nt	nt
O=C1c2cccc3c([N+](=O)[O-])ccc(c23)C(=O)N1O	?	-2	2.3µM*	-11%	2.1µM*	?
O=C(CCNc1cccc(Cl)c1)c1ccco1	?	4	8.2µM*	7%	7.3µM*	?
COc1cc(NC(=O)C2CCCN(c3ncnc4c3nc3n4CCCCC3)C2)cc(OC)c1OC (stereo not drawn)	-3%	11	?	2%	?	-24%
Cc1ccc(NC(=O)Cc2coc3ccc(C(C)C)cc23)cc1Cl	nt	nt	29µM*	-22%	?	nt
CCN(c1ccccc1)S(=O)(=O)c1cccc(C(=O)NC2CC2)c1	nt	nt	nt	10%	nt	nt
SMILES	HT1080 IDH1KD tx	IL1B secr inh	TDP1 cell noCPT	ALOX12 inh	DT40 TDP1 CPT	HT1080NT lethal
CCCCN(C)C(=O)c1csc(N2CCN(c3ccccc3)CC2)n1	nt	nt	nt	10%	nt	nt
NC(Cc1ccc(C(F)(F)F)cc1)c1csc(Nc2cc(NCc3ccco3)ncn2)n1 (stereo not drawn)	16µM*	?	16µM*	?	21µM*	23µM*
Cc1cccc(/C=N/N(CCO)C2=NS(=O)(=O)c3ccccc32)c1	-20%	-1	?	12%	?	-2%
O=C(N/N=C/C=C/c1ccccc1)NC1CCCCC1	-5%	-23	18µM*	0%	18µM*	-4%
COCc1ccc(C(=O)Nc2ccccc2C(=O)NCc2cccnc2)cc1	13%	-14	6%	8%	1%	4%
Fc1ccc(CNC(=S)Nc2ccc(Cl)cc2Cl)cc1	1%	-100*	?	-5%	?	-2%
CCOc1ccccc1NC(=O)c1ccc(NC(=O)C2CCCO2)cc1 (stereo not drawn)	0%	-24	-15%	0%	-1%	11%
COc1ccc(/C=N/NC(=O)C2c3ccccc3-c3ccccc32)cc1	?	6	21µM*	14%	?	-29%
C=CCNc1nc(C(=O)OCC(=O)NCC(=O)Nc2ccccc2Br)cs1	nt	nt	nt	5%	nt	nt
Cn1nnnc1-c1cccc(NS(=O)(=O)c2ccc(F)cc2F)c1	nt	nt	nt	-5%	nt	nt
CCOC(=O)C1=CC[C@@H](c2ccccc2)N(S(=O)(=O)c2ccc(C)cc2)[C@H]1/C=C/c1ccccc1	2%	0	9.2µM*	-17%	13µM*	7%
COc1ccc(S(=O)(=O)Cc2ccc(C(=O)NCCc3cc(OC)ccc3OC)o2)cc1	5%	-11	?	11%	?	?
Cc1c(Cl)ccc2c(C(O)CBr)cc(-c3ccccc3)nc12 (stereo not drawn)	?	-86*	16µM*	?	?	?
S=C(N=Nc1ccccc1)NNc1ccccc1	-9%	-7	?	-24%	3.7µM*	6%
O=C(NCc1nnc2n1C(C(=O)N1CCCC1)CC2)c1cccnc1 (stereo not drawn)	nt	nt	nt	1%[6.33 µM]	nt	nt
COc1ccc(CNC(=O)c2cc(-c3ccc(OC)c(OC)c3)nc3n[nH]c(-c4ccc(C)cc4)c23)cc1	nt	nt	5.2µM*	-9%	5.8µM*	nt
COc1ccccc1N1CCN(Cc2nc(-c3cc(OC)c(OC)c(OC)c3)no2)CC1	nt	nt	18µM*	3%	23µM*	nt
c1ccc(CNCC2CCNCC2)cc1	nt	nt	nt	1%	nt	nt
O=C(NCCc1ccccc1Cl)c1sc2ncccc2c1-n1cccc1	nt	nt	?	-6%	23µM*	nt
COC(=O)c1ccccc1NC1c2ccccc2C(=O)N1c1cccnc1 (stereo not drawn)	-3%	-12	?	20%	15µM*	-7%
Cc1nc2sccn2c(=O)c1S(=O)(=O)Nc1ccc(N2CCOCC2)c(Cl)c1	-3%	33	29µM*	8%	18µM*	6%
Cc1c(S(=O)(=O)c2ccc(F)cc2)c(N)n(Cc2cccnc2)c1C	nt	nt	nt	-28%	nt	nt
COc1ccc(-c2ccc3c(c2)S(=O)(=O)c2cccc(C(=O)NCCOc4ccccc4Cl)c2C3=O)cc1OC	8%	159	23µM*	-11%	23µM*	-3%

Screening data deposited in PubChem by National Center for Advancing Translational Sciences (NCATS).
